PubChem BioAssay (NCI)
About 79,000 compounds went through this panel and 15% of them were active in at least one assay; those are over-represented in the sample as a whole. The source made the active and inactive calls. Rule as the data show it: active = growth inhibition above about 70%; inactive = the rest.

How the values were obtained:
[1] = NCI Yeast Anticancer Drug Screen. Data for the rad52 strain (AID 147);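 also: 0% = growth of vehicle-treated control cultures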; settings: S. cerevisiae rad52 mutant growth inhibition, active compounds read high
Method in brief: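 Compounds are applied to a genetically defined yeast strain lacking normal DNA damage repair, and inhibition of growth is expressed relative to cultures given vehicle only.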

[2] = NCI Yeast Anticancer Drug Screen. Data for the wt1 strain (AID 149);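 also: 0% = growth of vehicle-treated wt1 cultures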; settings: S. cerevisiae wt1 strain (SPY 50644) growth inhibition, active compounds read high
Method in brief: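 Growth inhibition read against vehicle controls after compound exposure of the wt1 yeast strain.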

[3] = NCI Yeast Anticancer Drug Screen. Data for the rad50EPP+ strain (AID 151);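 also: 0% = growth of vehicle-treated control cultures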; settings: S. cerevisiae rad50 mutant strain, active compounds read high
Method in brief: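 Compounds were applied to the rad50EPP+ yeast strain, which bears a defined DNA repair alteration, and growth inhibition was determined relative to vehicle-treated cultures.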

[4] = NCI Yeast Anticancer Drug Screen. Data for the rad50 strain (AID 155);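 also: 0% = growth of vehicle-only cultures of the same strain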; settings: S. cerevisiae rad50 strain growth inhibition, active compounds read high
Method in brief: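 Readout: growth inhibition relative to vehicle-treated cultures. Compound exposure was carried out in a genetically defined yeast strain deficient in DNA damage repair.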

[5] = NCI Yeast Anticancer Drug Screen. Data for the mec2-1 strain (AID 157); settings: S. cerevisiae mec2-1 strain, active compounds read high
Method in brief: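 Strain: mec2-1 (DNA repair/cell cycle alteration). Compound exposure, then growth measured; inhibition expressed relative to vehicle.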

[6] = NCI Yeast Anticancer Drug Screen. Data for the rad14 strain (AID 159);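 also: 0% = growth of vehicle-treated control cultures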; settings: S. cerevisiae rad14 strain growth inhibition, active compounds read high
Method in brief: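 Growth inhibition vs vehicle controls; genetically altered yeast strain (DNA damage repair defect) treated with test compounds.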

[7] = NCI Yeast Anticancer Drug Screen. Data for the sgs1 mgt1 strain (AID 161);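 also: 0% = growth of cultures given vehicle only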; settings: S. cerevisiae sgs1 mgt1 strain, active compounds read high
Method in brief: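 Read-out: growth inhibition vs vehicle controls. Cells: mutant yeast strain deficient in DNA damage repair.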

[8] = NCI Yeast Anticancer Drug Screen. Data for the CLN2oe strain (AID 163);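 also: 0% = growth of vehicle-only control cultures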; settings: S. cerevisiae CLN2oe strain, active compounds read high
Method in brief: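 Growth of a genetically modified yeast strain is measured after compound exposure and compared with cultures given vehicle alone.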

[9] = NCI Yeast Anticancer Drug Screen. Data for the cln2 rad14 strain (AID 165);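 also: 0% = growth equal to vehicle treated cultures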; settings: S. cerevisiae cln2 rad14 strain, active compounds read high
Method in brief: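 Compounds are applied to the cln2 rad14 yeast strain, and growth is then compared with that of vehicle-treated cultures to give inhibition.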

[10] = NCI Yeast Anticancer Drug Screen. Data for the bub3 strain (AID 167); settings: S. cerevisiae bub3 mutant strain, active compounds read high
Method in brief: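 Readout: yeast growth inhibition, expressed relative to vehicle-only wells. The test organism is a mutant strain from a panel with lesions in DNA repair or checkpoint genes.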

[11] = NCI Yeast Anticancer Drug Screen. Data for the wt2 strain (AID 169);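 also: 0% = growth of vehicle-treated yeast cultures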; settings: S. cerevisiae wt2 strain growth inhibition, active compounds read high
Method in brief: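 This strain belongs to a panel of yeast strains with defined genetic alterations in DNA damage repair or cell cycle control. Compounds are applied, and growth inhibition is measured against vehicle-treated cultures.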

[12] = NCI Yeast Anticancer Drug Screen. Data for the mlh1 strain (AID 171);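 also: 0% = growth of vehicle-treated control cultures of the same strain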; settings: S. cerevisiae mlh1 strain growth inhibition, active compounds read high
Method in brief: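 Growth of the mutant yeast strain after compound exposure, expressed as inhibition relative to vehicle-only controls.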

[13] = NCI Yeast Anticancer Drug Screen. Data for the sgs1 strain (AID 173);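 also: 0% = growth of vehicle-only control cultures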; settings: S. cerevisiae sgs1 mutant, active compounds read high
Method in brief: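 Growth of a yeast strain bearing a defined genetic alteration is measured after compound treatment. Inhibition is expressed relative to vehicle-only controls.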

[14] = NCI Yeast Anticancer Drug Screen. Data for the mlh1 rad18 strain (AID 175); settings: S. cerevisiae mlh1 rad18 strain growth inhibition, active compounds read high
Method in brief: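 Read-out is yeast growth inhibition, calculated against vehicle-only controls. The compound was applied to a strain engineered with DNA damage repair alterations.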

[15] = NCI Yeast Anticancer Drug Screen. Data for the rad18 strain (AID 177); settings: S. cerevisiae rad18 mutant growth inhibition, active compounds read high
Method in brief: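 Growth of the mutant yeast strain after compound exposure, normalised to vehicle-only cultures.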

[16] = at 5.0 µM (retest, dose inferred, filed as 0.5)
[17] = at 50.0 µM (retest, dose inferred, filed as 5.0)

Measured: growth inhibition

CCN(CC)CC(O)c1cc(-c2ccc(Cl)cc2)nc2c(-c3ccccc3)cccc12 (stereo unspecified)
inactive: [1]; at 1.2 µM -1% | [1]; at 3.7 µM -1% | [2]; at 1.2 µM 0% | [2]; at 3.7 µM -2% | [3]; at 1.2 µM -1% | [3]; at 3.7 µM 7% | [4]; at 1.2 µM 1% | [4]; at 3.7 µM 6% | [4]; [16] 48% | [5]; at 1.2 µM -8% | [5]; at 3.7 µM -3% | [5]; [16] 32% | [6]; at 1.2 µM -2% | [6]; at 3.7 µM 4% | [7]; [16] 41% | [8]; at 1.2 µM 0% | [8]; at 3.7 µM 2% | [9]; [16] 6% | [9]; at 50.0 µM 8.2% | [10]; at 1.2 µM 1% | [10]; at 3.7 µM -5% | [10]; [16] 22% | [10]; at 50.0 µM 46.3% | [11]; at 1.2 µM -2% | [11]; at 3.7 µM -4% | [12]; at 1.2 µM -2% | [12]; at 3.7 µM 2% | [13]; at 1.2 µM -1% | [13]; at 3.7 µM 3% | [14]; [16] 59% | [15]; at 1.2 µM -2% | [15]; at 3.7 µM -1%
active: [1]; at 11.0 µM 98% | [1]; at 33.0 µM 98% | [1]; at 100.0 µM 93% | [2]; at 11.0 µM 98% | [2]; at 33.0 µM 98% | [2]; at 100.0 µM 95% | [3]; at 11.0 µM 96% | [3]; at 33.0 µM 98% | [3]; at 100.0 µM 95% | [4]; at 11.0 µM 98% | [4]; at 33.0 µM 98% | [4]; [17] 94% | [4]; at 50.0 µM 94.7% | [4]; at 100.0 µM 93% | [5]; at 11.0 µM 98% | [5]; at 33.0 µM 98% | [5]; [17] 98% | [5]; at 50.0 µM 87.9% | [5]; at 100.0 µM 96% | [6]; at 11.0 µM 99% | [6]; at 33.0 µM 98% | [6]; at 100.0 µM 95% | [7]; [17] 97% | [7]; at 50.0 µM 97.7% | [8]; at 11.0 µM 98% | [8]; at 33.0 µM 97% | [8]; at 100.0 µM 94% | [9]; [17] 91% | [10]; at 11.0 µM 98% | [10]; at 33.0 µM 97% | [10]; [17] 95% | [10]; at 100.0 µM 92% | [11]; at 11.0 µM 99% | [11]; at 33.0 µM 98% | [11]; at 100.0 µM 94% | [12]; at 11.0 µM 99% | [12]; at 33.0 µM 98% | [12]; at 100.0 µM 95% | [13]; at 11.0 µM 98% | [13]; at 33.0 µM 98% | [13]; at 100.0 µM 96% | [14]; [17] 96% | [14]; at 50.0 µM 99.2% | [15]; at 11.0 µM 98% | [15]; at 33.0 µM 98% | [15]; at 100.0 µM 95%

CC1=CC2C(C(C)C)CC1C1C(=O)OC(=O)C21 (stereo unspecified)
active: [1]; at 100.0 µM 71% | [4]; [17] 83% | [4]; at 50.0 µM 86.7% | [4]; at 100.0 µM 81% | [5]; [17] 86% | [5]; at 50.0 µM 76.5% | [6]; at 100.0 µM 78% | [10]; at 50.0 µM 70.8% | [11]; at 100.0 µM 86% | [13]; at 100.0 µM 88% | [14]; [17] 77% | [14]; at 50.0 µM 76.4%
inactive: [1]; at 1.2 µM -12% | [1]; at 3.7 µM -14% | [1]; at 11.0 µM -2% | [1]; at 33.0 µM 20% | [2]; at 1.2 µM -5% | [2]; at 3.7 µM 0% | [2]; at 11.0 µM 6% | [2]; at 33.0 µM 13% | [2]; at 100.0 µM 51% | [3]; at 1.2 µM -8% | [3]; at 3.7 µM -20% | [3]; at 11.0 µM 10% | [3]; at 33.0 µM 33% | [3]; at 100.0 µM 49% | [4]; at 1.2 µM -13% | [4]; at 3.7 µM -16% | [4]; [16] -127% | [4]; at 11.0 µM -12% | [4]; at 33.0 µM 24% | [5]; at 1.2 µM -1% | [5]; at 3.7 µM 0% | [5]; [16] -42% | [5]; at 11.0 µM -2% | [5]; at 33.0 µM 2% | [5]; at 100.0 µM 37% | [6]; at 1.2 µM -2% | [6]; at 3.7 µM 4% | [6]; at 11.0 µM 13% | [6]; at 33.0 µM 24% | [7]; [16] -60% | [7]; [17] 25% | [7]; at 50.0 µM 13.6% | [8]; at 1.2 µM -7% | [8]; at 3.7 µM -11% | [8]; at 11.0 µM -10% | [8]; at 33.0 µM -9% | [8]; at 100.0 µM 16% | [9]; [16] -53% | [9]; [17] 47% | [9]; at 50.0 µM 13.4% | [10]; at 1.2 µM -6% | [10]; at 3.7 µM -6% | [10]; [16] -71% | [10]; at 11.0 µM -9% | [10]; at 33.0 µM -6% | [10]; [17] 66% | [10]; at 100.0 µM 50% | [11]; at 1.2 µM -8% | [11]; at 3.7 µM -2% | [11]; at 11.0 µM 11% | [11]; at 33.0 µM 36% | [12]; at 1.2 µM -16% | [12]; at 3.7 µM -7% | [12]; at 11.0 µM -6% | [12]; at 33.0 µM 10% | [12]; at 100.0 µM 56% | [13]; at 1.2 µM -14% | [13]; at 3.7 µM -10% | [13]; at 11.0 µM 7% | [13]; at 33.0 µM 27% | [14]; [16] -140% | [15]; at 1.2 µM -9% | [15]; at 3.7 µM -6% | [15]; at 11.0 µM -6% | [15]; at 33.0 µM 3% | [15]; at 100.0 µM 69%
